Measurements taken from ChEMBL document CHEMBL3988442, “University of Dundee, Small-Polar-MMV Screening Library” (2021).
The campaign covered roughly 48,000 compounds. About 13,000 (27%) showed an effect of 50% or more. This is one part of the list.

The compounds below were run on Wolbachia pipientis (assay: Anti-Wolbachia Cell-Based Screen). Details: 5 µM.
Format: functional
Set-up: scale not given: in the data most compounds retested in dose-response had high values

Structure (SMILES) | Percent Effect [%]
Cc1nc2scc(C)n2c1CNc1ccc(C(=O)O)cc1 | 1.868
O=C(C1CCOCC1)N1CC[C@@H](O)[C@@H]1Cc1ccccc1 | 90.42
Cc1cc(C)n(CC2CCCN2Cc2cccc(C#N)c2)n1 (stereo not drawn) | -4.614
O=C(O)C(F)(F)F.O=C(O)C(F)(F)F.c1cnc(N2CCC3(CC2)CC(NCC2CC2)c2ccccc23)nc1 (stereo not drawn) | 1.529
CC(O)CN1CCN(C(=O)c2cnc(OC(C)C)c(Cl)c2)CC1 (stereo not drawn) | -53.57
c1cnnc(N[C@@H]2CC[C@@H]3CN(Cc4c[nH]c5ccccc45)C[C@@H]32)c1 | 81.26
CC(C)(O)CCc1ccc(C(=O)NCCC2CCOC2)cc1 (stereo not drawn) | -23.58
CCc1cnc(N2Cc3cnc(C(C)(C)C)nc3C2)nc1 | -2.734
Cc1nn(C)c(C)c1-c1c(-c2ccccc2)ncn1[C@H](CO)C(=O)O | -8.389
CCCNC(=O)CN1CCOC(CC)C1 (stereo not drawn) | -15.19
O=C(c1ccoc1)N1CCC2(C1)CN(c1nccs1)C2 | -3.02
CC(C)(C)C(NC(=O)CCS(C)(=O)=O)c1ccc(F)cc1F (stereo not drawn) | 7.431
COCC(C)NC(=O)c1nnn(-c2ccc(F)cc2)n1 (stereo not drawn) | -1.834
CCn1cnnc1C1CCN(C(=O)c2cccc(C)c2C)CC1 | 94.12
CCc1ccc(-c2cn(CCSc3ncn[nH]3)nn2)nc1 | 2.471
Cn1cccc(NC(=O)N2CCC(Cc3ccccc3)C2)c1=O (stereo not drawn) | 25.6
O=C(COC1CCCC1)N1CCC(C(O)c2ccc(F)cc2)CC1 (stereo not drawn) | 6.854
CN(C)c1ccc(CC2CCCN(c3cnccn3)C2)nn1 (stereo not drawn) | 93.08
O=C(O)C(F)(F)F.O=C1CC[C@H]2[C@H](CCN2c2ncccn2)N1c1ccccc1 | 99.41
Cc1nn(C)c2ncc(NC(=O)N(C)Cc3cnn(C)c3)cc12 | 3.959
Cc1cnn(CC2CCCN2CC(=O)N(C)Cc2cnn(C)c2)c1 (stereo not drawn) | -0.6585
CC(c1cccnc1)N(C)C(=O)NCCOc1ccc(C#N)cc1 (stereo not drawn) | 102.9
CS(=O)(=O)NCCC(=O)N1Cc2cnc(-c3ccccc3)nc2C1 | 16.59

Structure (SMILES) | Percent Effect [%]
CNCC[C@H]1CC(C)(C)Oc2ccc(OCC3CC3)cc21 | 114.8
O[C@H]1CN(c2nc(-c3ccccc3)no2)C[C@@H]1N1CCOCC1 | 10.35
Cc1nc(-c2ccccc2)sc1CSCCS(C)(=O)=O | 5.255
Cn1cccc1CCC(=O)N1CCC2(CC1)c1ccccc1CC2O (stereo not drawn) | 8.573
Cc1nc2c(c(NC(C)C)n1)CCN(C1CCOCC1)CC2.O=C(O)C(F)(F)F | -10.52
CCC(O)CN1CCN(C(=O)c2cc3ccccc3n2CC)CC1 (stereo not drawn) | 81.21
CC(c1ccccc1F)N(CC(N)=O)C1CC1 (stereo not drawn) | 1.619
CCc1nc(Cn2nc(C3CCNCC3)n(-c3ccccc3)c2=O)cs1 | 10.87
Cc1cccc(OC2CCN(C(=O)CNC(=O)N(C)C)CC2)c1 | 0.03491
CCC1CN(C(=O)c2ccc(Cl)cc2O)CCN1C(C)C (stereo not drawn) | -0.08814
Cc1ccc(OCc2cccc(C(=O)N(C)C(C)CC#N)c2)cn1 (stereo not drawn) | -5.236
O=C(O)C(F)(F)F.O=C(O)C(F)(F)F.c1cncc(OCc2nnn3c2CN(Cc2ccsc2)CCC3)c1 | -20.94
CC(=O)Nc1nc(C(=O)NC(C)c2cccnc2)cs1 (stereo not drawn) | -4.684
Fc1ccc(CN2CCc3ncnc(C4CCOC4)c3CC2)cc1.O=C(O)C(F)(F)F (stereo not drawn) | -4.98
Cc1oncc1C(=O)N[C@@H]1CN(Cc2ccco2)C[C@@H]2CCCO[C@@H]21.O=C(O)C(F)(F)F | 107.8
COc1ccc(C(C)NCc2c[nH]nc2C)cc1OC.Cl (stereo not drawn) | -6.737
Cc1noc(C)c1C(=O)N1C[C@H]2CCC[C@@]2(COc2ccccn2)C1.O=C(O)C(F)(F)F | -9.504
CCOC(=O)c1nc(CN2CCN(C(=O)NC3CCCCC3)CC2)cs1 | 0.1108
Cn1nnc2c1CCN(C(=O)CC1CC1)C2COCCN1CCCC1 (stereo not drawn) | -8.962
CCc1nccn1CCC(=O)N1CCCC1c1ccc(F)cc1 (stereo not drawn) | 18.71
COCCN(C)C(=O)c1nc2c(s1)CCCN2S(C)(=O)=O | -10.12
CC1COCCN1Cc1nc(-c2cccs2)no1 (stereo not drawn) | 6.189
COc1cc(C)nc(N2CCN(C(=O)CCc3cccs3)CC2)n1 | -2.18

Structure (SMILES) | Percent Effect [%]
Cc1noc(C(C)C)c1C(=O)N1CCCN(Cc2cscn2)CC1 | 0.5158
CS(=O)(=O)CCN1C[C@H](NC(=O)c2cnc(O)cn2)[C@@H](C2CC2)C1 | 5.128
CCOc1cc(C(=O)NS(C)(=O)=O)cc(-c2ccccc2)c1OC | 4.998
COc1ccc(CCC(=O)N2CCNCC2C(=O)N2CCOCC2)cc1 (stereo not drawn) | 109
CN(C)C[C@H]1OC[C@@H]2CCN(C(=O)c3cccn3C)C[C@@H]21.O=C(O)C(F)(F)F | -2.348
CNCC(=O)N1CCCC(c2cccc(Nc3nc(C)cc(C)n3)n2)C1 (stereo not drawn) | -17.94
CC(C)(C)c1ncc(CNc2ccn(CCc3ccncc3)n2)s1 | 6.667
CNc1nc(CNC(=O)Nc2ccc(OC(C)C)cc2C)cs1 | 3.504
CNc1ccc(CC2CCCN(C(=O)c3cncnc3C)C2)nn1 (stereo not drawn) | -8.103
CCCN(CC(F)F)c1cc(COC)nc2ncnn12 | -12.24
CN1CCC(N(Cc2ccccc2F)C(=O)NCc2ccncc2)CC1 | 10.43
CC(C)c1noc(C(C)N2CCN(Cc3ccccc3C#N)CC2)n1 (stereo not drawn) | -2.438
CC(C)N(C)Cc1noc2c1CN(C(=O)c1cnccn1)CC2 | -8.266
O=S(=O)(Cc1ccc(F)cc1)NCc1ccco1 | 9.126
COc1c(CNCc2ccc(C(=O)N(C)C)cc2)c(C)nn1C.Cl | -9.305
Cc1nc(CN(C)C2CCN(Cc3nc4c(F)cccc4[nH]3)C2)no1 (stereo not drawn) | 95.7
CCN(C(=O)c1nc2c(s1)CCCN2C(C)=O)C(C)C | 127.1
Cc1ccc(C)c(C(=O)NCC(c2cccn2C)N2CCCCCC2)c1 (stereo not drawn) | 114.5
COCC(=O)N1CCCn2c(CN3CCCC3=O)nnc2C1 | 88.29
Cc1[nH]nc(CCC(=O)N2CCc3c(nc[nH]c3=O)C2)c1C | 104.7
Cc1noc(C)c1CNCc1nn(-c2ccccc2)c2c1CCC2 | -8.034
CN(C)Cc1ccnc(C2CCCN2Cc2cc3ccccc3s2)n1 (stereo not drawn) | 97.93
